# Key:
# Assay in all cases: PBM binding z-score (relative to random genomic background probes); higher = stronger binding; sequences stand for … in GC…GCGATTGACAGCGTAGAATGAAGG
# [1] = test system: PPARg:RXRa DBDmut IVT, anti-RXR (DBD mutation: RXRa K156A/R161A, NR concentration 270 nM, RXRa partner concentration 90 nM)
# Outline: (§1)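 The probes on custom Agilent 4×180K protein-binding microarrays were double-stranded, with 34-nt variable regions bearing direct-repeat seeds, single-nucleotide variants, half-site ablations and random human genomic background sequences. Incubation lasted 1 h with ligand-free nuclear receptor dimers in PBS pH 7.4, 2% milk, 0.02% Triton X-100, 1 mM DTT, 0.2 mg/mL BSA and 0.4 mg/ml salmon testes DNA. Antibodies against each partner (one per run) detected bound dimers, and fluorescence scans were regression-normalized. Binding z-scores take the random background probes as reference.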
# [2] = test system: PPARg:RXRa IVT, anti-PPARg (NR concentration 270 nM, RXRa partner concentration 90 nM)
# Outline: as §1
# [3] = test system: PPARg DBDmut:RXRa IVT, anti-PPARg (DBD mutation: PPARg1 K132A/R137A, NR concentration 270 nM, RXRa partner concentration 90 nM)
# Outline: as §1
# [4] = test system: PPARg DBDmut IVT, anti-PPARg (DBD mutation: PPARg1 K132A/R137A, NR concentration 270 nM)
# Outline: as §1
# [5] = test system: PPARg homodimer (NR concentration 180 nM)
# Outline: as §1
# [6] = test system: PXR:RXRa (NR concentration 270 nM, RXRa partner concentration 90 nM)
# Outline: as §1
# [7] = test system: PXR homodimer (NR concentration 270 nM)
# Outline: as §1
# [8] = test system: RARa:RXR (NR concentration 270 nM, RXRa partner concentration 90 nM)
# Outline: as §1
# [9] = test system: RARa homodimer (NR concentration 270 nM)
# Outline: as §1
# [10] = test system: RARb:RXRa (NR concentration 270 nM, RXRa partner concentration 90 nM)
# Outline: as §1
# [11] = test system: RARb homodimer (NR concentration 270 nM)
# Outline: as §1
# [12] = test system: RARg:RXRa (NR concentration 270 nM, RXRa partner concentration 90 nM)
# Outline: as §1
# [13] = test system: RARg homodimer (NR concentration 270 nM)
# Outline: as §1
# [14] = test system: RXRa DBDmut IVT, anti-RXR (DBD mutation: RXRa K156A/R161A, NR concentration 90 nM)
# Outline: as §1
# [15] = test system: RXRa homodimer (NR concentration 180 nM)
# Outline: as §1
# [16] = test system: THRa:RXRa (NR concentration 90 nM, RXRa partner concentration 90 nM)
# Outline: as §1
# [17] = test system: THRa homodimer (NR concentration 90 nM)
# Outline: as §1
# [18] = test system: VDR:RXRa (NR concentration 270 nM, RXRa partner concentration 90 nM)
# Outline: as §1
# [19] = test system: VDR homodimer (NR concentration 270 nM)
# Outline: as §1
sequence,measurement,setting,value
CAGACTGGGGCATAAGGTTACCATAAGCCAGCCC,PBM binding z-score,[1],4
same,PBM binding z-score,[2],4.18
same,PBM binding z-score,[3],-0.272
same,PBM binding z-score,[4],-0.433
same,PBM binding z-score,[5],0.704
same,PBM binding z-score,[6],0.652
same,PBM binding z-score,[7],-0.537
same,PBM binding z-score,[8],1.59
same,PBM binding z-score,[9],-0.341
same,PBM binding z-score,[10],1.66
same,PBM binding z-score,[11],1.78
same,PBM binding z-score,[12],1.9
same,PBM binding z-score,[13],1.41
same,PBM binding z-score,[14],0.105
same,PBM binding z-score,[15],1.6
same,PBM binding z-score,[16],2
same,PBM binding z-score,[17],1.04
same,PBM binding z-score,[18],0.497
same,PBM binding z-score,[19],-0.0112
TCATATAGGAAAATGCTAGGTGAAAGTCCGATCT,PBM binding z-score,[1],2.71
same,PBM binding z-score,[2],0.68
same,PBM binding z-score,[3],0.369
same,PBM binding z-score,[4],0.466
same,PBM binding z-score,[5],0.42
same,PBM binding z-score,[6],0.59
same,PBM binding z-score,[7],0.397
same,PBM binding z-score,[8],0.636
same,PBM binding z-score,[9],1.22
same,PBM binding z-score,[10],0.176
same,PBM binding z-score,[11],0.42
same,PBM binding z-score,[12],0.204
same,PBM binding z-score,[13],0.133
same,PBM binding z-score,[14],1.41
same,PBM binding z-score,[15],0.778
same,PBM binding z-score,[16],0.612
same,PBM binding z-score,[17],0.548
same,PBM binding z-score,[18],0.9
same,PBM binding z-score,[19],0.37
CCAGACAGGTGAAAGGTAACTCGGTCTGGTACGC,PBM binding z-score,[1],2.3
same,PBM binding z-score,[2],2.9
same,PBM binding z-score,[3],-0.38
same,PBM binding z-score,[4],-1.24
same,PBM binding z-score,[5],0.981
same,PBM binding z-score,[6],0.75
same,PBM binding z-score,[7],-0.111
same,PBM binding z-score,[8],1.77
same,PBM binding z-score,[9],0.392
same,PBM binding z-score,[10],1.2
same,PBM binding z-score,[11],0.705
same,PBM binding z-score,[12],1.23
same,PBM binding z-score,[13],0.639
same,PBM binding z-score,[14],-0.242
same,PBM binding z-score,[15],2.27
same,PBM binding z-score,[16],0.879
same,PBM binding z-score,[17],0.0486
same,PBM binding z-score,[18],0.865
same,PBM binding z-score,[19],-0.126
CAAACTAGATCACCGGAAGGTCAAAGTCCGCATG,PBM binding z-score,[1],3.34
same,PBM binding z-score,[2],3.13
same,PBM binding z-score,[3],0.538
same,PBM binding z-score,[4],0.366
same,PBM binding z-score,[5],2.31
same,PBM binding z-score,[6],3.54
same,PBM binding z-score,[7],1.53
same,PBM binding z-score,[8],3.99
same,PBM binding z-score,[9],1.63
same,PBM binding z-score,[10],3.21
same,PBM binding z-score,[11],4.03
same,PBM binding z-score,[12],4.08
same,PBM binding z-score,[13],2.88
same,PBM binding z-score,[14],0.674
same,PBM binding z-score,[15],3.47
same,PBM binding z-score,[16],2.76
same,PBM binding z-score,[17],1.06
same,PBM binding z-score,[18],3.03
same,PBM binding z-score,[19],2.12
TCTTGTAGATCAATAGAGGTTAAGAAGGTGCGCT,PBM binding z-score,[1],1.45
same,PBM binding z-score,[2],0.982
same,PBM binding z-score,[3],-0.0465
same,PBM binding z-score,[4],0.519
same,PBM binding z-score,[5],0.274
same,PBM binding z-score,[6],2.12
same,PBM binding z-score,[7],-0.00143
same,PBM binding z-score,[8],1.94
same,PBM binding z-score,[9],0.262
same,PBM binding z-score,[10],0.921
same,PBM binding z-score,[11],1.27
same,PBM binding z-score,[12],0.969
same,PBM binding z-score,[13],0.482
same,PBM binding z-score,[14],0.518
same,PBM binding z-score,[15],1.33
same,PBM binding z-score,[16],2.37
same,PBM binding z-score,[17],-0.695
same,PBM binding z-score,[18],1.91
same,PBM binding z-score,[19],0.298
CAAACTAGCTCAAGGTCAAAGTCGGTTTGTGCCA,PBM binding z-score,[1],1.26
same,PBM binding z-score,[2],1.78
same,PBM binding z-score,[3],-0.371
same,PBM binding z-score,[4],-0.234
same,PBM binding z-score,[5],2.07
same,PBM binding z-score,[6],4.39
same,PBM binding z-score,[7],2.66
same,PBM binding z-score,[8],4.08
same,PBM binding z-score,[9],0.525
same,PBM binding z-score,[10],3.88
same,PBM binding z-score,[11],4.04
same,PBM binding z-score,[12],4.12
same,PBM binding z-score,[13],3.84
same,PBM binding z-score,[14],2.23
same,PBM binding z-score,[15],4.51
same,PBM binding z-score,[16],3.95
same,PBM binding z-score,[17],3.59
same,PBM binding z-score,[18],4.51
same,PBM binding z-score,[19],3.7
AGAACGAGGGCAATGAGTTGAGAGCACGGGTGGC,PBM binding z-score,[1],2.9
same,PBM binding z-score,[2],2.73
same,PBM binding z-score,[3],0.608
same,PBM binding z-score,[4],-0.139
same,PBM binding z-score,[5],0.0206
same,PBM binding z-score,[6],1.04
same,PBM binding z-score,[7],1.92
same,PBM binding z-score,[8],0.292
same,PBM binding z-score,[9],-0.276
same,PBM binding z-score,[10],2.05
same,PBM binding z-score,[11],1.1
same,PBM binding z-score,[12],0.994
same,PBM binding z-score,[13],1.58
same,PBM binding z-score,[14],1.93
same,PBM binding z-score,[15],0.838
same,PBM binding z-score,[16],1.1
same,PBM binding z-score,[17],-0.211
same,PBM binding z-score,[18],4.33
same,PBM binding z-score,[19],2.08
CTCGAAAGTTCGTGCTCAGGTGAGTATACCAAAC,PBM binding z-score,[1],-0.18
same,PBM binding z-score,[2],0.443
same,PBM binding z-score,[3],-0.211
same,PBM binding z-score,[4],0.0374
same,PBM binding z-score,[5],0.564
same,PBM binding z-score,[6],1.4
same,PBM binding z-score,[7],0.241
same,PBM binding z-score,[8],1.64
same,PBM binding z-score,[9],-0.0689
same,PBM binding z-score,[10],2.06
same,PBM binding z-score,[11],1.55
same,PBM binding z-score,[12],2.29
same,PBM binding z-score,[13],1.52
same,PBM binding z-score,[14],2.83
same,PBM binding z-score,[15],1.01
same,PBM binding z-score,[16],2.86
same,PBM binding z-score,[17],0.851
same,PBM binding z-score,[18],1.71
same,PBM binding z-score,[19],1.88

# — the supplement of paper PMC6555819
